This note sets out measurements from PubChem BioAssay (NCATS).

Records with an inconclusive call do not appear. Entries that show only a call come without a potency. Activity calls are given as the source filed them. Calls come from the whole dose curve; as a rule, active = well fitted curve in the direction sought with a large enough effect; inconclusive = small, poorly fitted or top-dose-only effect, or another doubt; inactive = no such curve, though single readings can be large; an effect the other way counts as inactive or inconclusive.

Assay [1] has as its system Zika virus NS2B-NS3 protease. Nature of the assay: Primary screen GU AMC qHTS for Zika virus inhibitors (AID 1347154). Note: nearly all actives have a fitted effect of over 70% in size. An outline of the steps:
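Unlinked Zika NS2B hydrophilic domain/NS3 protease domain noncovalent complex (25 nM final) in 10 mM Tris-HCl pH 8.0, 0.01% Tween 20, with AMC peptide substrate. Fluorescence (ex 340, em 450 nm) change over 15 min, room temperature; percent inhibition fitted to 4-parameter Hill equation.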

Assay [2] concerns the target Protein phosphatase 1D (Homo sapiens) (UniProt O15297). The assay can be described thus: RapidFire Mass Spectrometry qHTS Assay for Modulators of WT P53-Induced Phosphatase 1 (WIP1) (AID 1347424).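 Note: amount of dephosphorylated VEPPL-S-QETFS peptide product formed by WIP1; series mostly up to about 63 µM.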 An outline of the steps: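 WIP1 (10 nM final) was preincubated 1 h at room temperature with compounds in Tris-HCl pH 7.5, 30 mM MgCl2, TCEP, EGTA, BSA; 2 uM VEPPL-pS-QETFS phosphopeptide was added for 5 min, quenched with formic acid, and dephosphorylated product quantified by RapidFire MS.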

The target is the same in assay [3]. Nature of the assay: Rhodamine-PBP qHTS Assay for Modulators of WT P53-Induced Phosphatase 1 (WIP1) (AID 1347425). In short, it runs like this:
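The read-out is the change in Rhodamine-PBP fluorescence (f1 - f0, ex 525/em 598 nm) as Pi is released, read each minute for 11 min. Final reaction: 5 nM WIP1, 10 uM phosphopeptide VEPPL-pS-QETFS, 10 uM Rh-PBP, 50 mM Tris-HCl pH 7.5, 30 mM MgCl2. Compound was preincubated with enzyme for 1 hour at room temperature.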

Assay [4] is described as follows: qHTS to identify inhibitors of the type 1 interferon - major histocompatibility complex class I in skeletal muscle: primary screen against the NCATS Pharmaceutical Collection (AID 1347407). In short, it runs like this: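 Luminescence from HiBiT-tagged endogenous HLA-B*08:01 served as the read-out of IFN-beta-induced MHC class I in CRISPR-engineered C25cl48 myoblasts. Cells received 4 ng/ml IFN-beta plus compound (high final 46 uM, […]) for 24 h.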

Assay [5] is described as follows: Confirmatory screen GU Rhodamine qHTS for Zika virus inhibitors qHTS (AID 1347157). Note: potency is the fitted concentration of half-maximal effect; nearly all actives have a fitted effect of over 70% in size. The settings on record: purified enzyme assay, Rhodamine110 substrate fluorescence, 15 min. In short, it runs like this: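 Percent inhibition derives from the 15-min fluorescence change (ex 480, em 540 nm), normalized to no-enzyme and no-inhibitor wells. Reactions contained 25 nM NS2B-NS3 complex and 1.5 microM substrate in 10 mM Tris-HCl pH 8.0.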

Assay [6] can be described thus: Confirmatory screen NINDS Rhodamine qHTS for Zika virus inhibitors (AID 1347161). Note: potency is the fitted concentration of half-maximal effect; nearly all actives have a fitted effect of over 60% in size. The following applies: purified enzyme assay, Rhodamine110 substrate fluorescence, 15 min. An outline of the steps: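 Percent inhibition, normalized to uninhibited and enzyme-free controls, is fitted to a 4-parameter Hill equation. Fluorescence change comes from a 15-min cleavage of 1.5 microM bis-peptide Rhodamine110 substrate by 25 nM linked NS2B-NS3 at room temperature.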

Assay [7] in a line: qHTS to identify inhibitors of the type 1 interferon - major histocompatibility complex class I in skeletal muscle: primary screen against the NCATS LOPAC collection (AID 1347405).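 Note: lytic HiBiT luminescence reporting HLA-B protein level.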 In short, it runs like this:
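Luminescence from HiBiT fused to endogenous HLA-B in CRISPR-engineered human myoblasts served as the read-out. Cells received 4.0 ng/ml IFN-beta plus compound (seven concentrations, 1:4.3 steps, highest 46 uM final) for 24 hrs before lytic detection.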

The nature of assay [8]: qHTS for inhibitors of adenylyl cyclases using a fission yeast platform: a pilot screen against the NCATS LOPAC library (AID 1347410). In short, it runs like this:
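Fission yeast qHTS: CHP2027 cells (AC9-GNAS-PDE4D2, fbp1-GFP), 5x10^6 cells/mL working density, EMM + His/Lys/Ura; LOPAC at up to 57 µM final; 18 h dark, 30C; GFP by laser cytometry. DPI positive control, DMSO vehicle.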

The nature of assay [9]: Validation qHTS assay for inhibitors of Activation Induced Cytidine Deaminase (AID): UDG Counterscreen signal (AID 1347427). In short, it runs like this: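 Counterscreen read of UDG activity (2 U/mL, 4/3x) in the FRET deamination format with AID (1 uM, 4/3x), DJC20/DJC23 substrates (250 nM, 4x), 4 h at room temperature. NaOH stop, fluorescence at 560 ex/665 em.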

Chain of Protein phosphatase 1D (Homo sapiens) (O15297 whole entry, looked up): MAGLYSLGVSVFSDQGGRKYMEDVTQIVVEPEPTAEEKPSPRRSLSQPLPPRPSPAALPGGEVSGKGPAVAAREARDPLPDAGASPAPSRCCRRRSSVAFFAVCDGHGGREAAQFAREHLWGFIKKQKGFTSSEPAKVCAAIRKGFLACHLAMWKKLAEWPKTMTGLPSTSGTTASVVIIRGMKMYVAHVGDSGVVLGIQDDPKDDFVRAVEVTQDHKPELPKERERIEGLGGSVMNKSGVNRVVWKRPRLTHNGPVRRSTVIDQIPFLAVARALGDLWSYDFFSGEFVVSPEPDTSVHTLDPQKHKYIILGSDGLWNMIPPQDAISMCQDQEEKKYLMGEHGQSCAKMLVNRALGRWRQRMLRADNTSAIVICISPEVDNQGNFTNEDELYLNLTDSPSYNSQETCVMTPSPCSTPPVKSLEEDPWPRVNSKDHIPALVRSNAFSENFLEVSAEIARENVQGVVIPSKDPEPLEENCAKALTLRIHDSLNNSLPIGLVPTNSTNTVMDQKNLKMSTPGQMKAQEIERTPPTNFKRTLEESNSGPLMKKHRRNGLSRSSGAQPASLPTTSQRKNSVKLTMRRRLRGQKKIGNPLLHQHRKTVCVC

`NC(CSCC(=O)O)C(=O)O` (stereo unspecified): the Potency entry in assay [1] is “inactive”. The molecule was called inactive in assay [2] and in [3].
As to `O=C1NS(=O)(=O)c2ccccc21`, the Potency entry in assay [1] was “inactive”. Also, the molecule was classed as inactive in [2] and in assay [3].
Consider `c1ccc2c(CC3=NCCN3)cccc2c1`, for which the Potency entry in [1] and in assay [4] was “inactive” throughout. The call in [2] and in [3] was inactive.
For `O=S(=O)(O)NC1CCCCC1`, the Potency result in [1] and in assay [4] was “inactive” each time. The molecule was classed as inactive in assay [2] and in [3].
Turning to `CC12CCC(CC1)C(C)(C)O2`, the Potency result in [1] and in assay [4] was “inactive” each time. Further, the outcome in assay [2] and in [3] was inactive.
For `NS(=O)(=O)c1cc2c(cc1C(F)(F)F)NC(Cc1ccccc1)NS2(=O)=O` (stereo unspecified), the Potency result in assay [1] and in [4] was “inactive” each time. Further, the result in assay [2] and in [3] was inactive.
For `CC1(C)OC(=O)NC1=O`, the Potency result in assay [1] and in assay [4] was “inactive” in each case. Also, the molecule was called inactive in [2] and in assay [3].
For the molecule `COc1ccc2c(c1)C(=O)N(CCc1ccc(S(=O)(=O)NC(=O)NC3CCCCC3)cc1)C(=O)C2(C)C`, the figures for the Potency in assay [5] and in assay [6] were 27.8 µM (active) and 31.2 µM (active), respectively.
As for `C=Cc1c(C)c2cc3[nH]c(cc4nc(cc5nc(cc1[nH]2)C(C)=C5CCC(=O)O)C(CCC(=O)O)=C4C)c(C)c3C=C`, the Potency entry in assay [7] and in assay [9] was “inactive” each time. In addition, the molecule was classed as inactive in assay [8] and in [3].
Turning to `O=C(O)COc1nn(Cc2ccccc2)c2ccccc12`, the molecule was classed as inactive in assay [2] and in assay [3].
As for `Cc1cc2nc3c(=O)[nH]c(=O)nc-3n(C[C@H](O)[C@H](O)[C@H](O)CO)c2cc1C`, the result in assay [2] and in assay [3] was inactive.
For the molecule `CN(C)CCCO[C@@H]1[C@H]2OC(C)(C)O[C@H]2O[C@@H]1C(O)CO` (stereo partly specified), the Potency entry in [4] was “inactive”. The molecule was classed as inactive in [2] and in assay [3].
For the molecule `O=C(Oc1ccccc1C(=O)O)c1ccccc1O`, the call in assay [2] and in assay [3] was inactive.
Regarding `COc1ccccc1O`, the Potency result in assay [4] is “inactive”. For the same molecule, the result in [2] and in assay [3] was inactive.
Take `O=C(O)[C@H](O)c1ccccc1`: the Potency entry in assay [4] was “inactive”. Further, the molecule was called inactive in [2] and in [3].
Regarding `Cc1cccc(C)c1NC(=O)CN(CC(=O)O)CC(=O)O`, the molecule was called inactive in assay [2] and in [3].
As for `CNCCCC1c2ccccc2C=Cc2ccccc21`, the Potency entry in [7] and in assay [9] was “inactive” each time. In addition, the call in assay [8], in [2] and in assay [3] was inactive.
Take `CC(=O)NC(Cc1ccccc1)C(=O)O` (stereo unspecified): the Potency entry in assay [4] is “inactive”. Moreover, the molecule was classed as inactive in [2] and in assay [3].
Turning to `CC1(C)S[C@@H]2[C@H](NC(=O)Cc3ccccc3)C(=O)N2[C@H]1C(=O)O` (tested in a mixture with another compound), the molecule was called inactive in assay [2] and in assay [3].
For the molecule `CC(O)COc1ccccc1` (stereo unspecified), the Potency entry in [4] is “inactive”. The molecule was classed as inactive in assay [2] and in [3].
Take `OCc1cc(C(O)CNCCCCCCOCCCCc2ccccc2)ccc1O` (stereo unspecified): the Potency entry in assay [4] and in assay [9] was “inactive” in each case. In addition, the result in [2] and in [3] was inactive.
On to `CC(C)NC[C@H](O)c1ccc(O)c(O)c1`, for which the Potency result in assay [7] and in assay [9] was “inactive” throughout. Besides, the molecule was classed as inactive in assay [8].
For the molecule `CN1[C@@H]2CC[C@H]1CC(OC(=O)C(O)c1ccccc1)C2` (stereo partly specified), the Potency result in [4] was “inactive”. For the same molecule, the outcome in [2] and in assay [3] was inactive.
Regarding `CC[N+](CC)(CC)CCOc1ccc(/C=C/c2ccccc2)cc1`, the molecule was called inactive in assay [2] and in assay [3].
As for `O=C(O)Cc1sc(-c2ccccc2)nc1-c1ccc(Cl)cc1`, the Potency result in [4] is “inactive”. In addition, the molecule was called inactive in assay [2] and in assay [3].
With `NS(=O)(=O)c1cc2c(cc1Cl)NC(CSCc1ccccc1)=NS2(=O)=O`, the molecule was called inactive in assay [2] and in assay [3].
As for `CC(=O)Oc1c(C)c(C)c2c(c1C)CC[C@@](C)(CCC[C@H](C)CCC[C@H](C)CCCC(C)C)O2`, the molecule was classed as inactive in assay [2] and in [3].
